Measurements as given in PubChem BioAssay AID1159580 (chemical genetic matrix, 2015).
The campaign covered roughly 5,500 compounds. About 2,000 (36%) were called active. Another 18% or so got no clear call; they are omitted. No stated cut-off is given here; in the data, active means normalized growth mostly below about 0.91 (no sharp cut-off); inconclusive means no clear call, values can overlap the other calls; inactive means mostly above about 0.92. Some of the results follow.

Test: chemical genetic growth profiling, strain panel (AID 1159580);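 further: tested at 20 µM; growth read once vehicle control cultures reached saturation at 30 °C; 1 = growth at the plate median or of vehicle wells; lower values mean less growth of the strain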
Conditions: growth OD
[1] = S. cerevisiae deletion strains, locus YAL013W, strain DEP1, hits give low values
[2] = S. cerevisiae deletion strains, locus YBR229C, strain ROT2, hits give low values
[3] = S. cerevisiae deletion strains, locus YCL061C, strain MRC1, hits give low values
[4] = S. cerevisiae deletion strains, locus YDL101C, strain DUN1, hits give low values
[5] = S. cerevisiae deletion strains, locus YDR150W, strain NUM1, hits give low values
[6] = S. cerevisiae deletion strains, locus YEL061C, strain CIN8, hits give low values
[7] = S. cerevisiae deletion strains, locus YGR078C, strain PAC10, hits give low values
[8] = S. cerevisiae deletion strains, locus YHR030C, strain SLT2, hits give low values
[9] = S. cerevisiae deletion strains, locus YHR087W, strain rtc3, hits give low values
[10] = S. cerevisiae deletion strains, locus YJL187C, strain SWE1, hits give low values
[11] = S. cerevisiae deletion strains, locus YJR043C, strain POL32, hits give low values
[12] = S. cerevisiae deletion strains, locus YJR075W, strain HOC1, hits give low values
[13] = S. cerevisiae deletion strains, locus YKL190W, strain CNB1, hits give low values
[14] = S. cerevisiae deletion strains, locus YLR039C, strain RIC1, hits give low values
[15] = S. cerevisiae deletion strains, locus YLR058C, strain SHM2 (second series), hits give low values
[16] = S. cerevisiae deletion strains, locus YLR085C, strain ARP6, hits give low values
[17] = S. cerevisiae deletion strains, locus YLR262C, strain YPT6, hits give low values
[18] = S. cerevisiae deletion strains, locus YML094W, strain GIM5, hits give low values
[19] = S. cerevisiae deletion strains, locus YMR219W, strain ESC1, hits give low values
[20] = S. cerevisiae deletion strains, locus YMR263W, strain SAP30, hits give low values
[21] = S. cerevisiae deletion strains, locus YMR307W, strain GAS1, hits give low values
[22] = S. cerevisiae deletion strains, locus YNL153C, strain GIM3, hits give low values
[23] = S. cerevisiae deletion strains, locus YNL298W, strain CLA4 (second series), hits give low values
[24] = S. cerevisiae deletion strains, locus YNL322C, strain KRE1, hits give low values
[25] = S. cerevisiae deletion strains, locus YNR030W, strain Alg12, hits give low values
[26] = S. cerevisiae deletion strains, locus YPL055C, strain LGE1, hits give low values
[27] = S. cerevisiae deletion strains, locus YPL241C, strain CIN2, hits give low values
[28] = S. cerevisiae deletion strains, locus YPR135W, strain CTF4, hits give low values
[29] = S. cerevisiae strains, strain wild type, hits give low values
[30] = S. cerevisiae deletion strains, locus YOL006C, strain TOP1, hits give low values
[31] = S. cerevisiae deletion strains, locus YGR229C, strain SMI1, hits give low values

Measured: normalized growth

Cc1csc2ccc(Cl)cc12
inactive: [1] 0.994 | [2] 0.998 | [3] 1.01 | [4] 1.02 | [5] 0.993 | [6] 1.01 | [7] 0.998 | [8] 1.07 | [9] 0.999 | [10] 1.02 | [11] 1 | [12] 0.98 | [13] 1.01 | [14] 1.07 | [15] 1 | [16] 1.03 | [17] 1.04 | [18] 1.01 | [19] 1 | [20] 1.01 | [21] 1.07 | [22] 1.02 | [23] 1.06 | [24] 1.01 | [25] 1.03 | [26] 0.996 | [27] 1.02 | [28] 1 | [29] 1.01

Cc1c(Br)sc2ccc(Cl)cc12
active: S. cerevisiae deletion strains, locus YDL134C, strain PPH21, hits give low values 0.849 | [8] 0.294 | [14] 0.733 | [16] 0.708 | [17] 0.709 | [18] 0.864 | [23] 0.782
inactive: [1] 0.987 | [2] 0.936 | [4] 0.96 | [5] 1.03 | [6] 0.909 | [7] 0.952 | [9] 0.963 | [11] 1.05 | [12] 0.955 | [13] 0.959 | [15] 0.952 | [19] 0.948 | [20] 0.99 | [22] 0.98 | [24] 0.976 | [25] 0.926 | [30] 0.891 | [26] 1.04 | [27] 0.939 | [28] 0.953

NC(N)=[N+]1CCc2ccccc2C1
inactive: S. cerevisiae deletion strains, locus YAL040C, strain CLN3, hits give low values 0.966 | S. cerevisiae deletion strains, locus YCL061C, strain MRC1 (second series), hits give low values 0.989 | [5] 1 | S. cerevisiae deletion strains, locus YDR363W, strain ESC2, hits give low values 0.904 | S. cerevisiae deletion strains, locus YER002W, strain NOP16, hits give low values 0.982 | [31] 0.962 | [20] 0.988 | [21] 1 | S. cerevisiae deletion strains, locus YNL128W, strain TEP1, hits give low values 0.992 | [22] 1 | S. cerevisiae deletion strains, locus YNL175C, strain NOP13, hits give low values 0.991 | S. cerevisiae deletion strains, locus YNL197C, strain WHI3, hits give low values 0.984 | S. cerevisiae deletion strains, locus YNL224C, strain SQS1, hits give low values 1.01 | [24] 0.972 | S. cerevisiae deletion strains, locus YOR083W, strain WHI5 (second series), hits give low values 0.969 | [26] 0.944

COc1cc(OC)nc(N)n1
inactive: [1] 1.02 | [2] 0.958 | [3] 1.03 | [4] 1.04 | [5] 1.03 | [6] 1 | [7] 1.03 | [31] 0.979 | [8] 1.06 | [9] 0.974 | [10] 1.02 | [11] 1.06 | [12] 1.01 | [13] 0.992 | [14] 0.946 | [15] 0.991 | [16] 0.949 | [17] 0.96 | [18] 0.986 | [19] 0.98 | [20] 1.02 | [22] 1.02 | [23] 0.99 | [24] 0.988 | [25] 0.999 | [30] 1.01 | [26] 1.02 | [27] 1.02 | [28] 1.06 | [29] 0.985

O=C1ON=C(CSc2ccccc2)/C1=C/c1ccc(Cl)cc1
active: [1] 0.0593 | [2] 0.0605 | [4] 0.0787 | [5] 0.0599 | [6] 0.215 | [7] 0.0528 | [31] 0.522 | [8] 0.0755 | [9] 0.0592 | [11] 0.0516 | [12] 0.0832 | [13] 0.201 | [14] 0.283 | [15] 0.0598 | [16] 0.0742 | [17] 0.324 | [18] 0.343 | [19] 0.0677 | [20] 0.0516 | [22] 0.0589 | [23] 0.155 | [24] 0.0609 | [25] 0.101 | [26] 0.0724 | [27] 0.0913 | [28] 0.161 | [29] 0.337
